Out of some 48,000 compounds screened, about 13,000 (27%) showed an effect of 50% or more. This is one part of the list.
The molecules below were run on Wolbachia pipientis (assay: Anti-Wolbachia Cell-Based Screen). Conditions: 5 µM.
Format: functional
Design: scale not given: in the data most compounds retested in dose-response had high values

Compound | Percent Effect [%]
CCc1ccc(O)c(C(=O)N2CCN(CC(=O)N(C)C)CC2)c1 | 4.973
Cc1cc(C(=O)Nc2ccn(CCCN3CCCC3)n2)no1 | 96.67
Cc1nn(C)c(Cl)c1C1CCCN1C(=O)c1ccncc1 (stereo not drawn) | 76.23
Cc1cnn(CC2CCCN2Cc2nc3ccccc3n2C)c1 (stereo not drawn) | 0.7122
COC[C@@]12CCO[C@@H]1CCN(C(=O)C1CCOCC1)C2 | 4.117
COc1cc(CNCCn2cccn2)c2c(c1)CC(C)O2 (stereo not drawn) | -3.376
CS(=O)(=O)CCSCc1cccc2cccnc12 | -12.23
O=C(c1ccno1)N1C[C@@H](F)[C@@H](OCc2nc3ccccc3o2)C1 | 6.473
Cc1nc(C)n(CC2CCCN2Cc2ccc(F)cc2C#N)n1 (stereo not drawn) | -2.788
CN(C)C(=O)CCNC(=O)c1cnc(-c2ccccc2)nc1 | -4.598
CC(C)c1ccc(-n2ncc(C(=O)N(C)C3CCN(C)CC3)c2N)cc1 | 117
O=C(NCC1(O)CCOCC1)c1ccc(F)cc1 | 96.45
Cc1occc1C(=O)N1CCCC1c1ccc(C(=O)N2CCOCC2)s1 (stereo not drawn) | 1.721
CN(C)C(=O)CCCNC(=O)C(c1cccc(F)c1)N(C)C (stereo not drawn) | -9.864
CCOC(=O)C1CN(C(=O)COC)Cc2ncn(CC)c21 (stereo not drawn) | -5.507
Cc1ccc(C(=O)Nc2ccccc2N2CCCC2)n1C | 84.28
CCN1C(=O)CCC12CCCN(Cc1ccc(F)cc1)CC2.O=C(O)C(F)(F)F (stereo not drawn) | 86.81
Cc1cc(Cn2cc(C#N)c(=O)c3ccccc32)on1 | -11.07
CC(NCCn1cccn1)c1ccccc1F (stereo not drawn) | 17.82
Cc1cccn2c(CNC(C)CCc3ccc(O)cc3)cnc12 (stereo not drawn) | -2.833
Nc1cc(-c2ccc(C(=O)O)cc2O)c2cc[nH]c2n1 | 1.335

Compound | Percent Effect [%]
Cc1cc(C)c(OCC(=O)NS(=O)(=O)c2c(C)noc2C)c(C)c1 | 0.8796
Cc1n[nH]c(C)c1CN1CCC(c2cc(C(C)C)n[nH]2)CC1 | 7.572
Cn1nnc2cc(C(=O)NS(=O)(=O)Cc3ccc(F)cc3)ccc21 | -12.26
CSc1c[nH]nc1NS(=O)(=O)c1ccc(C)c(C)c1 | 4.625
COc1cc2c(cc1OC)CN(C(=O)Cn1nc(C)cc1C)CC2 | 1.135
COCCN(CCC#N)S(=O)(=O)c1cc(F)ccc1F | 6.072
CN(C)C(=O)COCc1cncc2c1CCN(Cc1ccccc1)C2.O=C(O)C(F)(F)F.O=C(O)C(F)(F)F | -0.7445
CC(C)S(=O)(=O)N1CCCC(c2nnc(Cn3ccnc3)n2C)C1 (stereo not drawn) | -6.159
O=C(C1=NN(Cc2ccccc2)c2ccccc2S1(=O)=O)N1CCCC1 | 25.7
Cn1c(SCc2noc(-c3ccsc3)n2)nnc1C1CCS(=O)(=O)C1 (stereo not drawn) | -1.02
Cc1cn2c(n1)CCC(NS(=O)(=O)c1sc(C)nc1C)C2 (stereo not drawn) | -17.67
Cc1nc(C)n(C2CCCN(C(=O)c3ccc(F)cc3F)C2)n1 (stereo not drawn) | 4.826
CC(C)=CCC1(CO)CCCN(S(=O)(=O)N2CCCC2)C1 (stereo not drawn) | -19.27
c1cnnc(N[C@@H]2CC[C@@H]3CN(Cc4ccc5cc[nH]c5c4)C[C@@H]32)c1 | 79.05
CC1CN(C(=O)NCCn2ccnc2)CCO1 (stereo not drawn) | -11.62
CN(C)C(=O)N1CCN(C(=O)c2ccc(Cl)cc2)CC2(CNC(=O)C2)C1 (stereo not drawn) | -1.625
CCCN1C(=O)[C@@H]2[C@@H](CCN2C(=O)COC)N(Cc2cccs2)C1=O | 27.38
Cc1ccc(NCc2cnc3n2CCN(c2ncccn2)CC3)nn1 | 97.55
Cc1noc([C@H]2C[C@H]3OCC[C@H]3N(Cc3scnc3C)C2)n1.O=C(O)C(F)(F)F.O=C(O)C(F)(F)F | -0.107
Cc1noc(C)c1Cn1cc(I)cc(C)c1=O | 13.31
COc1cc(C)cc(C(C(=O)O)N(C)CCN2CCCC2)c1OC (stereo not drawn) | -1.945

Compound | Percent Effect [%]
Cc1ccc(CNC(=O)N(C)Cc2ccc([S+](C)[O-])cc2)s1 (stereo not drawn) | -1.725
CCC(NS(=O)(=O)c1ccc(C(=O)NC2CC2)cc1)c1cnn(C)c1 (stereo not drawn) | 100.7
COCCN1CCC2(CCCN(Cc3ccoc3)C2)C1=O.O=C(O)C(F)(F)F (stereo not drawn) | 89.97
O=C(C1CCOCC1)N1CCC2(CCC(C(=O)N3CCCC3)O2)CC1 (stereo not drawn) | -2.84
Cc1nc(COCc2cnc3n2CCN(CC2CCC2)C3C)cs1.O=C(O)C(F)(F)F (stereo not drawn) | -9.854
COc1cccc(CCNC(=O)CN2CCN(C)CC2C)c1 (stereo not drawn) | 5.841
Cc1cc(C)n(CC2CN(CC(=O)NC3CCOCC3)CCO2)n1 (stereo not drawn) | 89.87
Cc1oc(C)c(C(=O)N2CCN(Cc3cscn3)CC2)c1C | 159.3
Cc1nc(N)c2ccc(C3CCCCN3)nc2n1.Cl (stereo not drawn) | 107.4
COCC(C)(CCO)NC(=O)Nc1c(F)cccc1Br (stereo not drawn) | 1.184
CNC(=O)C1CCN(c2cc(C3CCNCC3)nc(C)n2)C1 (stereo not drawn) | 9.34
COc1ccc(CNC(=O)NCCc2csc(C)n2)cn1 | 78.6
CNC[C@H]1CC[C@H](c2cc(CN(C)S(=O)(=O)N(C)C)n(C)n2)CC1.Cl | 79.31
Cc1ncnc2c1CCN(S(=O)(=O)C1CC1)CC2 | 105
COCC1c2nnn(CC3CC3)c2CCN1C(=O)c1cc(C)[nH]c1C (stereo not drawn) | -16.52
O=C(O)C(F)(F)F.O=C(c1cnccn1)N1C[C@@H]2CCN(c3cnccn3)C[C@@H]2C1 | 21.49
COc1c(CNCc2ccc(Cn3cccn3)cc2)c(C)nn1C | -21.67
CCCN1CCCn2nc(CNS(=O)(=O)c3ccc(C)cc3)cc2C1 | -4.266
CCc1cnc(N2C[C@H]3CN(Cc4ccc(OC)cc4)C(=O)[C@H]3C2)nc1 | -6.562
CC(C)(C)c1n[nH]cc1CN1CCc2nc3ccsc3c(=O)n2CC1 | -17.99
O=C(NCCSCc1ccc(Br)s1)C1CCCN(C(=O)c2cccs2)C1 (stereo not drawn) | -11.8
